Measured values from PubChem BioAssay (NCATS).
Where “and” joins values, the source holds several entries; their conditions need not be identical. Equal values may be shown once. Inconclusive results are not listed. A call without a number means that no potency is given here. More than one record can exist for a structure, and the calls need not agree. Calls of active or inactive are those of the source. Calls follow the shape of the dose curve; as a rule, active = well fitted curve in the direction sought with a large enough effect; inconclusive = small, poorly fitted or top-dose-only effect, or another doubt; inactive = no such curve, though single readings can be large; an effect the other way counts as inactive or inconclusive.

Tests used:
[1] = Primary qHTS for inhibitors of nuclear receptor binding SET domain protein 2 (NSD2) in an isogenic RCH-ACV NSD2 p.E1099K mutant (9B) (AID 1645876); conditions: RCH-ACV NSD2 E1099K (9B) viability, CellTiter-Glo, 72 h; series mostly up to 44.9 µM; also: nearly all actives have a fitted effect of over 70% in size; also: potency is read from the fitted curve at half-maximal effect
[2] = Primary qHTS for inhibitors of nuclear receptor binding SET domain protein 2 (NSD2) in an RCH-ACV wild type WT cells (2C) (AID 1645877); conditions: RCH-ACV (leukaemia line) NSD2 WT (2C) viability, CellTiter-Glo, 72 h; series mostly up to 44.9 µM; also: nearly all actives have a fitted effect of over 70% in size; also: potency is read from the fitted curve at half-maximal effect
[3] = target: Glutathione peroxidase 1 (Homo sapiens) (UniProt P07203); experiment: Primary qHTS Assay for Inhibitors of Recombinant Selenoprotein Glutathione Peroxidase 1 (GPX1) (AID 1845191); conditions: recombinant GPX1, GR-coupled NADPH fluorescence, 15 min; series mostly up to 48.8 µM; also: nearly all actives have a fitted effect of over 65% in size; also: potency is read from the fitted curve at half-maximal effect
Sequence of Glutathione peroxidase 1 (Homo sapiens) (P07203 whole entry, looked up): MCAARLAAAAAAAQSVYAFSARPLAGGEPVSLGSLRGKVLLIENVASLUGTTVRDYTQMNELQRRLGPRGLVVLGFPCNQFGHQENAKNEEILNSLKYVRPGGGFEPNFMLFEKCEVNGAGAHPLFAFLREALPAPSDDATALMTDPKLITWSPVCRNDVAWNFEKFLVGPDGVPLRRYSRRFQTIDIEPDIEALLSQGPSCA
In short: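 Recombinant GPX1 (10 nM final) was preincubated with compound for 30 min at room temperature, then reacted with 1 mM GSH, 0.5 mM CHP, 0.5 mM NADPH and 100 nM glutathione reductase; NADPH fluorescence (340/450 nm) was read at 0 and 15 min.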

[4] = target: Phospholipid hydroperoxide glutathione peroxidase GPX4 (Homo sapiens) (UniProt P36969); experiment: Primary qHTS Assay for Inhibitors of Recombinant Selenoprotein Glutathione Peroxidase 4 (GPX4) (AID 1845192); conditions: recombinant GPX4, GR-coupled NADPH fluorescence, 15 min; series mostly up to 50 µM; also: nearly all actives have a fitted effect of over 65% in size; also: potency is read from the fitted curve at half-maximal effect
Sequence of Phospholipid hydroperoxide glutathione peroxidase GPX4 (Homo sapiens) (P36969 whole entry, looked up): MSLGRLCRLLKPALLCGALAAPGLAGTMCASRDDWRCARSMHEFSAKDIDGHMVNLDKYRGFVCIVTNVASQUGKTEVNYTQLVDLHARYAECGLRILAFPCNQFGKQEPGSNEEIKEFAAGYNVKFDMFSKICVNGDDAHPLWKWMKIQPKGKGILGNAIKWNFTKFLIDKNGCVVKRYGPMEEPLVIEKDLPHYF
In short: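 GR-coupled readout: 100 nM GR, 1 mM GSH, 0.5 mM NADPH; NADPH fluorescence (ex 340/em 450 nm) read at t=0 and after 15 min RT. GPX4 200 nM, preincubated 30 min with compound; substrate 0.5 mM CHP.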

[5] = target: Luciferin 4-monooxygenase (Photinus pyralis) (UniProt P08659); experiment: Primary firefly luciferase (FLuc) qHTS assay for identification of artifact compounds. (AID 1845220); conditions: purified firefly luciferase, luminescence, 5 min; series mostly up to 54.1 µM; also: nearly all actives have a fitted effect of over 60% in size
In short: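 qHTS, 15 min compound preincubation with substrate (10 uM luciferin, 10 uM ATP) at RT, then 10 nM FLuc; 5 min; luminescence; % inhibition vs no-enzyme/DMSO controls, 4-parameter Hill fit.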

[6] = Primary fluorescence-based thiol-reactive (MSTI) qHTS assay for identification of artifact compounds. (AID 1845221); conditions: MSTI thiol-reactivity probe, 1 h; series mostly up to 53.8 µM; also: nearly all actives have a fitted effect of over 65% in size; also: potency is read from the fitted curve at half-maximal effect
In short: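 One-hour, room-temperature, dark incubation of compound with 4 uM MSTI in PBS (pH 7.4, 2% DMSO) precedes a fluorescence read at 525 nm excitation, 598 nm emission; Hill-equation fitting yields concentration-response values.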

[7] = test system: Nanoluciferase (engineered Oplophorus gracilirostris luciferase); experiment: Primary Nanoluciferase (NLuc) qHTS assay for identification of artifact compounds. (AID 1845222); conditions: NLuc-conditioned medium, Nano-Glo luminescence, 5 min; series mostly up to 54.1 µM
In short: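 Luminescence read-out of secreted NLuc in S16 cell conditioned medium (1:55); compounds tested with 15 min RT preincubation, then Nano-Glo substrate 1:100, 5 min. % inhibition vs no-enzyme and DMSO controls, 4-parameter Hill fit.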

| SMILES | Potency [1] | Potency [2] | Potency [3] | Potency [4] | Potency [5] | Potency [6] | Potency [7] |
| --- | --- | --- | --- | --- | --- | --- | --- |
| O=C(c1cncc(Br)c1)N1CCC(N2CCCC2)CC1 | inactive | inactive | inactive | inactive | inactive | inactive | inactive |
| CNC(=O)c1cc(Oc2ccc(NC(=O)Nc3cc(C(C)(C)C)nn3-c3ccc4ncccc4c3)c(F)c2)ccn1 | 3.65 µM (active) and 4.17 µM (active) | 7.28 µM (active) and 5.25 µM (active) | inactive | inactive | inactive | inactive | inactive |
| COc1ccc2c(OCc3nnc4ccc(-c5ccccc5)nn34)ccnc2c1 | inactive | inactive | inactive | inactive | inactive | inactive | inactive |
| O=C(O)CCCc1c[nH]c2ccccc12 | inactive | inactive | inactive | inactive | inactive | inactive | inactive |
| CNc1nccc(-c2cccnc2Oc2cc(C(=O)Nc3cccc(C(F)(F)F)c3)ccc2C)n1 | 2.58 µM (active) and 3.72 µM (active) | 4.09 µM (active) | inactive | inactive | inactive | inactive | inactive |
| CC(C)Nc1cc(C(F)(F)F)cc2nc(NC(=O)c3cccnc3)nn12 | inactive | inactive | inactive | inactive | inactive | inactive | inactive |
| CC(C)CC(=O)Nc1n[nH]c2c1CN(C(=O)C1CCN(C)CC1)C2(C)C | 129 nM (active) and 662 nM (active) | 580 nM (active) and 590 nM (active) | inactive | inactive | inactive | inactive | inactive |
| NC(=O)c1c(OCc2c(F)cc(Br)cc2F)nsc1NC(=O)NCCCCN1CCCC1 | 10500 nM (active) | 7.42 µM (active) | inactive | inactive | inactive | inactive | inactive |
| COc1cc2c(Oc3ccc4[nH]c(C)cc4c3F)ncnc2cc1OCCCN1CCCC1 | 4.59 µM (active) and 6.61 µM (active) | 7.28 µM (active) and 7.42 µM (active) | inactive | inactive | inactive | – | inactive |
| c1nc2nc(Nc3ccc(N4CCOCC4)cc3)nc(NC3CCCCC3)c2[nH]1 | 632 nM (active) and 662 nM (active) | 563 nM (active) and 525 nM (active) | inactive | inactive | inactive | 922 nM (active) | inactive |
| Cc1ccc2nc(NC(=O)CSc3nc4c(c(=O)n3-c3ccccc3)SCC4)sc2c1 | inactive | inactive | inactive | inactive | inactive | inactive | inactive |
| Cc1cc(CN2CCN(c3c(Br)cnc4nc(-c5ccc(N6CCN(C)CC6)cc5)[nH]c34)CC2)no1 | 205 nM (active) and 468 nM (active) | 145 nM (active) and 296 nM (active) | 11.4 µM (active) and 12.9 µM (active) | inactive and 14.3 µM (active) | inactive | – | inactive |
| CC(C)(O)c1cc2nc(-c3cnc(N)nc3)nc(N3CCOCC3)c2s1 | 372 nM (active) | 0.372 µM (active) | inactive | inactive | inactive | inactive | inactive |
| COc1cc2c(Oc3ccc(NC(=O)C4(C(=O)Nc5ccc(F)cc5)CC4)cc3F)ccnc2cc1OCCCN1CCOCC1 | 515 nM (active) and 1.32 µM (active) | 365 nM (active) and 833 nM (active) | inactive | inactive | inactive | inactive | inactive |
| Clc1cccc(-c2nnnn2Cc2cccnc2)c1Cl | inactive | inactive | inactive | inactive | inactive | inactive | inactive |
| CC(C)c1cnn2c(NCc3ccccc3)cc(N[C@@H](CO)[C@H](O)CO)nc12 | 515 nM (active) and 186 nM (active) | 515 nM (active) and 166 nM (active) | inactive | inactive | inactive | – | inactive |
| COc1cc(C(=O)N2CCC(N3CCN(C)CC3)CC2)ccc1Nc1ncc2c(n1)N(C)c1ccccc1C(=O)N2C | 1.15 µM (active) and 1.48 µM (active) | 1.45 µM (active) and 1.86 µM (active) | inactive | inactive | inactive | inactive | inactive |
| CC[C@@]1(O)C(=O)OCc2c1cc1n(c2=O)Cc2cc3cc(O)ccc3nc2-1 | 20.9 nM (active) | 0.0118 µM (active) | inactive | inactive | inactive | – | inactive |
| Cc1cn(-c2cc(NC(=O)c3ccc(C)c(Nc4nccc(-c5cccnc5)n4)c3)cc(C(F)(F)F)c2)cn1 | 8.2 µM (active) and 11.8 µM (active) | 5.8 µM (active) and 2.35 µM (active) | inactive | inactive | inactive | inactive | inactive |
